# Autofluor counter: compound fluorescence in toxin protease inhibitor counterscreen; AID 624483; fluorescence intensity (no concentration beside the values); hit rate 3.1% among 360,000; compound autofluorescence counterscreen, microsphere flow cytometry; stronger effect = higher value; in the data active = fluorescence intensity above about 16000; inconclusive = no clear call, values can overlap the other calls
# Anthrax LF prot: Bacillus anthracis LF protease inhibitors, primary screen, biochemical, multiplex microsphere, MLPCN library. multiplex microsphere protease cleavage assay. AID 588501, 2011. inhibition, % at 10 µM. Lethal factor (Bacillus anthracis), P15917. hit rate 0.12% among 360,000; also: plate controls were buffer without enzyme for full effect and enzyme alone for no effect
# Target sequence (P15917 whole entry, looked up): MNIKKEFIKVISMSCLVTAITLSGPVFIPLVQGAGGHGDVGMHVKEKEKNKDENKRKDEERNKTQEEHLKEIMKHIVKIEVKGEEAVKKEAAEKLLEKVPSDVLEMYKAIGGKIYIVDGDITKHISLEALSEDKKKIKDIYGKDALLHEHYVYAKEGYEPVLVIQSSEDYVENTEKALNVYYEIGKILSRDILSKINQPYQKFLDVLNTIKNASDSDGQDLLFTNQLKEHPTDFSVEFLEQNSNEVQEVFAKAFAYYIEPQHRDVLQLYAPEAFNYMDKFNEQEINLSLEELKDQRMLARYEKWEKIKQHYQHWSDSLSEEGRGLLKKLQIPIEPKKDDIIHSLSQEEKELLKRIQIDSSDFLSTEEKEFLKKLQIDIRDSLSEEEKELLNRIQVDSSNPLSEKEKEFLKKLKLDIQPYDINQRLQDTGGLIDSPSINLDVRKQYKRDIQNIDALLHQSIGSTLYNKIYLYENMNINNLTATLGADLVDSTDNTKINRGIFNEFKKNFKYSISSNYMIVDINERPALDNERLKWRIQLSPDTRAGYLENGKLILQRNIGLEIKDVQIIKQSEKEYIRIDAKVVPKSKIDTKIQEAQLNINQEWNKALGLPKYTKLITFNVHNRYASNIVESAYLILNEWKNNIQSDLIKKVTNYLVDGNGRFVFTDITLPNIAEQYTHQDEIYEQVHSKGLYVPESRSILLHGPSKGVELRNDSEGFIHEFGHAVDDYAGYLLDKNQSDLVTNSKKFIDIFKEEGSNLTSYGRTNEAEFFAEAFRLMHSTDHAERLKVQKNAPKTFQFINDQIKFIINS
# BoNT A protease: BoNT/A light chain protease inhibitors, primary screen, biochemical, flow cytometry, MLPCN library. AID 588499, 2011. hit rate 0.17% among 360,000. inhibition, % at 10 µM. multiplex microsphere protease substrate cleavage; also: plate controls were buffer without enzyme for full effect and enzyme alone for no effect
# BJeLR lethal: MLPCN primary cell-based screen for lethality selective to Ras in HRASV12 cells; BJeLR (HRASV12) viability, CellTiter-Glo ATP luminescence, 48 h; inhibition, % (test concentration not listed); hit rate 0.17% among 300,000; AID 1554, 2009; in the data active = inhibition above about 50%; inconclusive = no clear call, values can overlap the other calls
# BoNT-F LC inh: BoNT/F light chain protease inhibitors, primary screen, biochemical, flow cytometry, MLPCN library | Botulinum neurotoxin type F light chain protease (Clostridium botulinum) | Multiplex microsphere protease cleavage assay | inhibition, % at 10 µM | hit rate 0.22% among 360,000 | AID 588497, 2011; in the data active = inhibition above about 35%, passing the limit was not always enough; inconclusive = no clear call, values can overlap the other calls; also: plate controls were buffer without enzyme for full effect and enzyme alone for no effect
# Starred values were filed as active, the others as inactive; ? = inconclusive; . = no result given. Compounds with a hit are over-represented: about 3.5% of the library has one in this group of screens. Rule as the data show it, unless noted: active = inhibition above about 30%; inconclusive = no clear call, values can overlap the other calls; inactive = below that.
SMILES,Autofluor counter,Anthrax LF prot,BoNT A protease,BJeLR lethal,BoNT-F LC inh
C=C(C)CNC(=S)N/N=C(\C)c1ccc(-n2ccnc2)cc1,19874*,0,-1,3,-2
CC1(C)CC(=O)C2=C(C1)OC(/N=C/N1CCCC1)=C(C#N)C2c1ccccc1 (stereo unspecified),5383,-1,-1,-6,-2
Cn1c(Br)nc2c1c(=O)n(Cc1ccccc1)c(=O)n2C,3893,2,-1,5,?
COc1ccc(C2C(C(=O)O)CC(=O)N2C2CCCCC2)cc1 (stereo unspecified),20476*,1,?,4,2
COc1ncc(-c2ccc(N3C(c4ccsc4)=Cc4ccc(F)cc4C3CC(C)=O)cc2)cn1 (stereo unspecified),6087,5,2,.,-2
NC(CCc1ccccc1)c1csc(NC(=O)NCC2CCCCC2)n1 (stereo unspecified),4091,1,0,.,-22
Cc1cc(C)c(Cn2ncn(-c3ccc(Br)cc3)c2=O)c(C)c1,4061,-1,-1,6,-4
COc1ccccc1N1CCN(C(=O)Oc2ccccc2)CC1,5329,-4,-1,-8,-6
OCC[C@@H]1C[C@H](O)[C@@H](O)[C@]2(OCc3ccc(CO)cc32)O1,5728,-5,0,.,14
O=C(Nc1nnc(S(=O)(=O)N2CCN(c3ccc(F)cc3)CC2)s1)c1ccco1,5784,-3,-2,1,-9
CC(C(=O)Nc1ccccc1C#N)N1C(=O)NC2(CCCCCC2)C1=O (stereo unspecified),5142,-2,-3,.,6
Cc1cc(C)cc(NC(=O)Nc2ccccc2N2CCCCC2)c1,4345,2,0,-1,-5
O=C(NCc1cccnc1)c1ccc2sc([C@H]3C[C@H](O)[C@@H](CO)O3)nc2c1,3908,1,0,.,-4
Oc1ccccc1-[n+]1c(-c2ccccc2)cc(-c2ccccc2)cc1-c1ccccc1,3798,0,0,10,-3
CCN(CC)c1c(C)nc2ccc(C(=O)N3CCN(C(=O)c4ccco4)CC3)cn12,3935,-2,0,.,4
N/C(=N\OC(=O)c1ccc(F)cc1)c1ccccc1,22601*,-2,-7,-7,-8
CCN(CC)C(=O)c1cncc(C(=O)N(CC)CC)c1-c1ccccc1,20311*,-2,0,3,1
Nc1[nH]c(C(=O)c2ccccc2)c(-c2ccncc2)c1C(=O)NCCc1c[nH]c2ccccc12,5238,-8,-1,.,-10
COc1cccc(CNc2ccc(Br)cn2)c1O,24305*,-1,?,2,-6
N#Cc1cccc(NC(=O)COc2ccc(-n3ccnc3)cc2)c1,23571*,-3,-1,3,-1
O=C(COC(=O)Cc1ccc(Cl)cc1)NCc1ccc(Cl)cc1,3118,-4,0,.,-6
COc1ccccc1NC(=O)/C(C#N)=C/C=C/c1ccco1,22514*,-3,1,-9,0
CCCCn1nnnc1C(c1cc2ccccc2o1)N(CCN(C)C)Cc1ccccc1 (stereo unspecified),6394,0,0,.,-3
CCCCC(=O)Nc1cccc(NC(=O)c2ccc(Br)cc2)c1,24448*,0,-2,-3,-4
Cc1cc(=O)oc2cc(OCC(=O)NC3(C#N)CCCCC3)ccc12,3105,1,0,.,-9
SMILES,Autofluor counter,Anthrax LF prot,BoNT A protease,BJeLR lethal,BoNT-F LC inh
CS(=O)(=O)N1CCC(C(=O)Nc2cccc(Cl)c2Cl)CC1,.,.,.,11,.
O=C1N=C(N2CCCC2)S/C1=C\C=C\c1ccccc1,4230,3,4,-24,41*
CCN(c1ccccc1)S(=O)(=O)c1ccc(Cl)c(NC(=O)CNCc2ccccc2OC)c1,3906,-6,0,.,0
CC(C)CCN(C(=O)Nc1ccccc1)C(C)c1cccs1 (stereo unspecified),20892*,-3,-1,.,-5
COCCn1c(-c2ccc(OC)cc2)nc2oc3cc(OC)ccc3c(=O)c2c1=O,20954*,-3,-3,7,-5
COc1ccc(CCN2C(=O)COc3ccccc3C2C(=O)NC(C)(C)C)cc1OC (stereo unspecified),4100,2,0,.,10
Cc1cc(C)c(C)c(OCc2nc(-c3cccnc3)no2)c1,21478*,-4,2,-4,2
CCn1c(SCC(=O)Nc2ccc(C)cc2)nnc1-c1ccc(O)cc1,17034*,-3,-1,-2,-5
CC1Cc2cc(/C(O)=C3/C(=O)C(=O)N(CCCn4ccnc4)C3c3ccncc3)ccc2O1 (stereo unspecified),10038,0,0,5,2
COCCn1c(SCC#N)nnc1-c1ccccc1O,20776*,-6,-3,-9,-6
CC#CCCCC(=O)Nc1cccc(C(=O)O)c1,19921*,-4,6,8,7
C=CCNC(=O)c1ccc(N(CC=C)S(C)(=O)=O)cc1,4837,-3,1,-14,12
C=CCNC(=S)NNC(=O)c1ccccc1,4488,1,-1,-13,9
Cc1cnc(C)c(Nc2nc(C(N)Cc3ccc(Cl)cc3)cs2)n1 (stereo unspecified),3633,3,0,.,-24
O=C(COc1ccc(S(=O)(=O)NC2CCCCC2)cc1)N1CCN(c2cccc(Cl)c2)CC1,22384*,-4,-1,6,3
Cc1ccc(P(=O)(CC(=O)O)c2ccc(C)cc2)cc1,24105*,-3,-3,26,-7
Clc1ccc(CN2C3=NCCN3c3ccccc32)cc1Cl,23094*,0,0,-2,-4
O=C(Cn1nnc(-c2ccc(OCc3ccccc3F)cc2)n1)N1CCOCC1,22617*,-2,0,0,-2
Cn1c(/C=C/c2ccc([N+](=O)[O-])o2)nc2ccccc2c1=O,2825,12,16,82*,19
Cc1c(OC(=O)c2ccc([N+](=O)[O-])cc2)c2c(c[n+]1C)COC(C)(C)OC2,2477,2,0,-1,-9
COc1ccc(C(=O)c2ccccc2)c(O)c1,23016*,-2,-1,2,-3
O=c1c(O)c(-c2cccs2)oc2ccccc12,7327,1,31*,6,3
CCOC(=O)c1cccc(NC(=O)Cn2cnc3c2c(=O)n(C)c(=O)n3C)c1,20236*,0,?,8,-3
Cc1cc2cc(CNC(=S)NC3CCCCC3)ccc2[nH]1,3319,-42,14,-4,-75
O=C(CCCCn1c(=S)[nH]c2ccsc2c1=O)NCc1ccco1,16657*,-9,-1,-5,-4
Cc1onc(-c2ccccc2)c1C(=O)Oc1cccnc1,21663*,-3,1,2,5
Cc1ccnc(SCC(=O)Nc2sc3c(c2C#N)CCC(C(C)(C)C)C3)n1 (stereo unspecified),19751*,-1,?,-1,-1

# Compound activity deposited in PubChem BioAssay by several laboratories.
